Test results taken from publication PMC7819943, “Rice protein-binding microarrays: a tool to detect cis-acting elements near promoter regions in rice”.
Over roughly 35,000 sequences, “fluorescence intensity (a.u.)” has its median near 10,000; the highest 2% begin near 52,000. The full list was thinned out, with the highest values kept by preference.

These sequences were tested against T1, OsWOX13 (Oryza sativa, UniProt Q5QMM3 1-267) (assay: protein-binding microarray (RPBM); PBS, 2% BSA, 51.3 ng/ul salmon testes DNA, 50 uM zinc acetate, 200 nM TF, 25 C, 1 h; high values mean tight binding). Settings: protein: recombinant; tags: N-terminal polyhistidine and DsRed monomer fusion (pET32a); label: CyDye5-dUTP incorporated in the synthesized complementary strand; 3' TTTTT single-stranded linker to array surface; dsDNA, one strand shown.
T1 sequence: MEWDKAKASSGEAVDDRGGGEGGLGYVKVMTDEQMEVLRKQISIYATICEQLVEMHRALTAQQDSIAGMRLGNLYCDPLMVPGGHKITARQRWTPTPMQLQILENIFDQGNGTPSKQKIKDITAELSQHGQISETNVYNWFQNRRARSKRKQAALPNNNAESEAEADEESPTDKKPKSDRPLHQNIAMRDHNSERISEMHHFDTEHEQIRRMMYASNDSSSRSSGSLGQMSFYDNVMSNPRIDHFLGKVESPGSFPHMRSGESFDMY
Method in brief: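 Binding signal is defined as the fluorescence intensity of each feature in arbitrary units, read on an Axon 4000B scanner. Transcription factors with N-terminal polyhistidine and DsRed fusions came from E. coli BL21-CodonPlus and were purified on Ni–NTA. They were incubated at 200 nM for 1 h at 25 °C on a custom Agilent array that had been made double-stranded with Cy5-dUTP, with 50 µM zinc acetate present, and the array was washed.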

Sequence	binding signal
TGTCACAAATCTAATGGTATAATTAGTTCATAGTTCGGATCGGAGTCACCTAGTGCAG	8340 fluorescence intensity (a.u.)
GTGACTGACTGATGATAAATTTGATAATACGCGTCGTTAGCGGAGTCACCTAGTGCAG	63100 fluorescence intensity (a.u.)
TTCTCTAGCCCTAAATATGCCGAAGAATATTCCATGTCTCCGGAGTCACCTAGTGCAG	64900 fluorescence intensity (a.u.)
TAGTTTGTGATTGATTTGTCGACATCTGGAGGCGTCATGCCGGAGTCACCTAGTGCAG	58400 fluorescence intensity (a.u.)
TAGCTTAATTTGATTTCTATTTAAGACCTTGACATTAACGCGGAGTCACCTAGTGCAG	24400 fluorescence intensity (a.u.)
CCAATAATAACACTGATCACTGATCAATCATGGCATCATGCGGAGTCACCTAGTGCAG	16000 fluorescence intensity (a.u.)
TCTGATTGATGATGACGATGATGGCGGCTGTGCAGCTGAACGGAGTCACCTAGTGCAG	47600 fluorescence intensity (a.u.)
GATTGATTTGATTGATTGCTTGATTGGTTAATTGGTTGATCGGAGTCACCTAGTGCAG	51600 fluorescence intensity (a.u.)
TGATTGATTGCTTGATTGGGAGTGTCCTTTGGGCGAGCTGCGGAGTCACCTAGTGCAG	64900 fluorescence intensity (a.u.)
CACCATGATTGATTGCTCCATGCACACACATTGAGACACGCGGAGTCACCTAGTGCAG	59700 fluorescence intensity (a.u.)
ACTGATTGACGTTTCTCATAACTAAAATATAGGTATTGTGCGGAGTCACCTAGTGCAG	60900 fluorescence intensity (a.u.)
CGTCTACCGTGATTGTTTCGATACAATTGTGTGCAAGTTACGGAGTCACCTAGTGCAG	21200 fluorescence intensity (a.u.)
AATCATTTAAAACATTGATTTTATTTGACGATAAAACTAGCGGAGTCACCTAGTGCAG	4690 fluorescence intensity (a.u.)
ATCTTTAATTTTGATATTTAATTTTAATCATTGGAAAGGGCGGAGTCACCTAGTGCAG	25000 fluorescence intensity (a.u.)
TCAAATATGACTAAATTAGTAGTTAAGTAGTATGGGAGAACGGAGTCACCTAGTGCAG	13400 fluorescence intensity (a.u.)
TGTGACAAACAATGATTACCAAGCTTTTGGGGAAATATAGCGGAGTCACCTAGTGCAG	16900 fluorescence intensity (a.u.)
TTTAATCACTAATTAATTGTTGATTAGCGGCAAGTGTGACCGGAGTCACCTAGTGCAG	63800 fluorescence intensity (a.u.)
GCTAATACTTAATTAATCACGCGCTAATAGACCGCTCCGTCGGAGTCACCTAGTGCAG	24500 fluorescence intensity (a.u.)
CAGATAATTAGCTACCTGTTTAATAGATCATCTTGATCATCGGAGTCACCTAGTGCAG	53400 fluorescence intensity (a.u.)
CCATGATGATGAGTCATTTTAACAGTCTGCAAGTACTAAACGGAGTCACCTAGTGCAG	8500 fluorescence intensity (a.u.)
TTTGTTAAATTTCTCAATTGATTCATAATTCTTTATTAGCCGGAGTCACCTAGTGCAG	10300 fluorescence intensity (a.u.)
AAACTGTTTTAATAATAGATAGATAGATAGATAGATAGATCGGAGTCACCTAGTGCAG	18200 fluorescence intensity (a.u.)

Sequence	binding signal
CACCATTATTGCCAATTATCCTTGCTTGCGTGGTAGAGTACGGAGTCACCTAGTGCAG	26200 fluorescence intensity (a.u.)
CATCCATCCAACTTAATTTGACAGCAACTCACTGCAGCTTCGGAGTCACCTAGTGCAG	12000 fluorescence intensity (a.u.)
AAAATATAATCAAAATAATTTACTTATCCATGTAATCATACGGAGTCACCTAGTGCAG	3770 fluorescence intensity (a.u.)
CGCGCCAATCATCTCCCGCTCCCTCTTATCCTCCCCTCTCCGGAGTCACCTAGTGCAG	14100 fluorescence intensity (a.u.)
GGACAGATTAACTATCACTTAATTTCAGGTTTCCATGTATCGGAGTCACCTAGTGCAG	22700 fluorescence intensity (a.u.)
CTAAAATTTAATTAATCATACGACAGTGAATTTCTCATTTCGGAGTCACCTAGTGCAG	20300 fluorescence intensity (a.u.)
ATAATTGGTAAAGATGGATTCAAAATATTATTAATAATTGCGGAGTCACCTAGTGCAG	26200 fluorescence intensity (a.u.)
AGGACTAATAGATTTCCAAGATGATCGGGACTGACCGATCCGGAGTCACCTAGTGCAG	10600 fluorescence intensity (a.u.)
TTATTAGATGATGATTATTTTGAGAAGGTTTCTTAGGATGCGGAGTCACCTAGTGCAG	12900 fluorescence intensity (a.u.)
GTTAGGGTTTTCTTTTGATTGTCAGGGTTTTCTTTTGATTCGGAGTCACCTAGTGCAG	3960 fluorescence intensity (a.u.)
GCTGATTGCCATTGATTCATATTCATTGTGTGCCATCTGGCGGAGTCACCTAGTGCAG	58800 fluorescence intensity (a.u.)
ACTCAATCTTATTAACTTAAATTGAACTTGAACAAGAGAACGGAGTCACCTAGTGCAG	22000 fluorescence intensity (a.u.)
TGTCCACTGAAATTGATTGGAGATCGATGTGATGGTCAAGCGGAGTCACCTAGTGCAG	40200 fluorescence intensity (a.u.)
ACACTAAATTATTCTACCCACAAATTAAATAATTGAAATACGGAGTCACCTAGTGCAG	9290 fluorescence intensity (a.u.)
TTCAACCATAAATTGAATTGAATAGGACGGATGATGGTTACGGAGTCACCTAGTGCAG	12700 fluorescence intensity (a.u.)
AGTGTAATTAACTTTCTTCTTCTCTCCAACTGCTTCAGCTCGGAGTCACCTAGTGCAG	11200 fluorescence intensity (a.u.)
TAAATTATTTTCTATTTATAAATATGTCGTTTGCCTTATTCGGAGTCACCTAGTGCAG	4180 fluorescence intensity (a.u.)
TGATGTTTCATCACTAATTTGTATTTGATAACCTGCATATCGGAGTCACCTAGTGCAG	5260 fluorescence intensity (a.u.)
AATGTTTTAATCACATTGATTAGCAACTAATTAATCTTAGCGGAGTCACCTAGTGCAG	47100 fluorescence intensity (a.u.)
TGGTCAGATAGCTAGATTGATATCCCTCTCTCTCTCTCACCGGAGTCACCTAGTGCAG	13900 fluorescence intensity (a.u.)
TACGCCTGATTGGATCCCCACCCCTATCTCCACTGACTGTCGGAGTCACCTAGTGCAG	34100 fluorescence intensity (a.u.)
TAGATGATTATTATGATAGGATTGATTTGTTTAGAGTCTTCGGAGTCACCTAGTGCAG	46100 fluorescence intensity (a.u.)

Sequence	binding signal
GGGCCGTGATTGATTTGCTGGCGTGTGTGATTTTCAGCTGCGGAGTCACCTAGTGCAG	62900 fluorescence intensity (a.u.)
CTTAATTAACACTCGTAAGATTGACAAATAGTTGAATATCCGGAGTCACCTAGTGCAG	60300 fluorescence intensity (a.u.)
TTACACTGATTGATGCTCCACATGAACACCACATGCATTTCGGAGTCACCTAGTGCAG	32600 fluorescence intensity (a.u.)
TGTGACATTTCCAATCACTAATTGATCAATTGCACAACAACGGAGTCACCTAGTGCAG	38100 fluorescence intensity (a.u.)
CCACCTGTGATTGAAAACAATTACTTTTGAACATGCGCAGCGGAGTCACCTAGTGCAG	55200 fluorescence intensity (a.u.)
CCAAATTCATTAAAATTAACAATAACAATTATATTTGTTTCGGAGTCACCTAGTGCAG	10900 fluorescence intensity (a.u.)
AACCCTAGATTGATTTTGCGTGTGCTGCGTGAAGACGGCACGGAGTCACCTAGTGCAG	41400 fluorescence intensity (a.u.)
AATATACTTAATTACCTCTATTAGTTAATATACTTAACACCGGAGTCACCTAGTGCAG	12000 fluorescence intensity (a.u.)
TGTGATTGAGGGAGTTAATTAGGACAAGTTAATAAGTGGCCGGAGTCACCTAGTGCAG	64500 fluorescence intensity (a.u.)
GGAAAATGCTCTAATGATTGTTATGGAGTTTATCTGTAATCGGAGTCACCTAGTGCAG	5570 fluorescence intensity (a.u.)
ATTTTGACTGATGTGACGTTTGCGTGGCTGGTTTGATTAGCGGAGTCACCTAGTGCAG	28900 fluorescence intensity (a.u.)
TAATAATTGATTAAACAGAGCAAATTTTAGCTTGCAGATACGGAGTCACCTAGTGCAG	48500 fluorescence intensity (a.u.)
CTGTGAATTGATTCATCTCTCACACATGGTTCTCCACTATCGGAGTCACCTAGTGCAG	9680 fluorescence intensity (a.u.)
ATGAAAGATTGATATGTTGACATGTTCACAGATGAACTTACGGAGTCACCTAGTGCAG	17200 fluorescence intensity (a.u.)
CCTTCGATTATTGGCACGGATTGTTTATCCAGGTAAGACTCGGAGTCACCTAGTGCAG	13300 fluorescence intensity (a.u.)
TGATTGTACGTATTCTGATTGATTGCTTATCGATATCTCACGGAGTCACCTAGTGCAG	26100 fluorescence intensity (a.u.)
TGATTAACAGCAACCATAGACGGGACAGGCCAGCCCACCACGGAGTCACCTAGTGCAG	3260 fluorescence intensity (a.u.)
AAAGCATTCATGTTAATTTTCTCCTAACTCAAATCGAATGCGGAGTCACCTAGTGCAG	3260 fluorescence intensity (a.u.)
ACCCTAATTCTCCTAATCTCTTAGGAAATATGGAAGAAGCCGGAGTCACCTAGTGCAG	3170 fluorescence intensity (a.u.)
CCGACCCGTTGGATTGATAAAACCAACTGCTTCCCGCTCCCGGAGTCACCTAGTGCAG	6190 fluorescence intensity (a.u.)
CTTAACTTTAAATATATAATTTTATAATAATTTTACGTTGCGGAGTCACCTAGTGCAG	17500 fluorescence intensity (a.u.)
GCATTTGCTAATGATGGATTAATTAGGCTTAATAGATTCGCGGAGTCACCTAGTGCAG	11800 fluorescence intensity (a.u.)

Sequence	binding signal
TTGACATAATATAATCATGTGATATCTTATTGTAAAGATTCGGAGTCACCTAGTGCAG	10400 fluorescence intensity (a.u.)
AGACAATGATAGTGATAATTAACAAATTCAGTTTAAGATCCGGAGTCACCTAGTGCAG	19700 fluorescence intensity (a.u.)
AATCATTTTCAGTTACAAATTAAATGGTGTTTCAATAGCTCGGAGTCACCTAGTGCAG	6090 fluorescence intensity (a.u.)
CCTTGATGATTGAACCAGTCAGCCCCAACATCTCTATAAACGGAGTCACCTAGTGCAG	25800 fluorescence intensity (a.u.)
TTTAATATTTATAATTAATGTCAAACATCAGATGTGATAGCGGAGTCACCTAGTGCAG	12700 fluorescence intensity (a.u.)
AACACCATACCAAAATCCAAATATACTTATATTTTACTTACGGAGTCACCTAGTGCAG	65000 fluorescence intensity (a.u.)
ACTTAATTAATTACGTGTTAATGGACTGCTCCGTTTTCCGCGGAGTCACCTAGTGCAG	65500 fluorescence intensity (a.u.)
ATTGCAGATTGATTTATCTCGTCAAGATTGATGAGCATGCCGGAGTCACCTAGTGCAG	63500 fluorescence intensity (a.u.)
AAGGATTAGATATGATTCAATCTTTTGGTTCAAAGTTCTTCGGAGTCACCTAGTGCAG	6590 fluorescence intensity (a.u.)
TTAATTAGGTTTAATAGATTCATCTCGCAGTTTACAGGCACGGAGTCACCTAGTGCAG	18500 fluorescence intensity (a.u.)
ATTGATTGATAAACCCTACTGCTTCTCGCCGCCGCCGCCGCGGAGTCACCTAGTGCAG	55100 fluorescence intensity (a.u.)
TTTAATTGTTATGAACACGACAATGTAATCGGATCATAGACGGAGTCACCTAGTGCAG	10100 fluorescence intensity (a.u.)
AATGTGATTTTCATGTATCCAATTAAAATATTTTAAGAAGCGGAGTCACCTAGTGCAG	9180 fluorescence intensity (a.u.)
CATGATTAATTAAATATTAACGATCATAAATTTGAAAATTCGGAGTCACCTAGTGCAG	29300 fluorescence intensity (a.u.)
CTGATTTGCAGTTCGTTCGTGCCTCTCACAATCAAACCCCCGGAGTCACCTAGTGCAG	14300 fluorescence intensity (a.u.)
GCAAATTAATTAACTAATTAATTAAACACCCAACTAATCTCGGAGTCACCTAGTGCAG	63700 fluorescence intensity (a.u.)
GTTTAATGATAAATCTAGTAATATTAATTTTACATGATTGCGGAGTCACCTAGTGCAG	25600 fluorescence intensity (a.u.)
ACGGGGTTGCGGTAATTTTAATTGGGCCGAAATGTGATTCCGGAGTCACCTAGTGCAG	4130 fluorescence intensity (a.u.)
ATTGGCTAGATTGGAAGCAAGAGAAGCTGCAGCGAAGGCACGGAGTCACCTAGTGCAG	7860 fluorescence intensity (a.u.)
